From PubChem BioAssay AID2315 (National Center for Advancing Translational Sciences (NCATS), 2010) come the findings set out here.

Molecules are shown by their SMILES. The campaign covered roughly 290,000 compounds. About 27,000 (9.3%) were called active. The entries come from a sample that favours actives as a whole. A number with no mark means an inactive call. No stated cut-off is given here; in the data, active means inhibition mostly above about 28% (no sharp cut-off); inactive means mostly below about 43%.

The nature of this test: A qHTS for Small Molecule Inhibitors of Shiga Toxin. Further: 0% is about no effect. As to conditions: Vero cells, Shiga toxin protein synthesis inhibition reporter; at 38.7 µM, hits give high values. For orientation: Quantitative high-throughput screening tests each substance at several concentrations.
A word on the inhibition: it is the drop in the measured response relative to a control, in per cent. With `CCOc1cc(C(=O)O)ccc1OCCOc1ccccc1`, the inhibition is 2.96%. In the case of `O=C(O)C1CCN(C(=O)OCc2ccccc2)CC1` it was 80.9% (active). On to `CC(NCc1cccs1)C(=O)Nc1cc(Cl)cc(Cl)c1` (stereo not given), for which the inhibition is 24.3%.

As to `CCOc1ccc(Br)cc1S(=O)(=O)Nc1ccc(C(=O)OC(C)C(=O)N(C)c2ccccc2)cc1` (stereo not given), the inhibition was -0.904%. On to `CN(C)C(=O)Cn1c(=O)n(S(=O)(=O)c2ccccc2)c2ccccc21`, for which the inhibition is -3.04%. In the case of `CN(C(=O)CSc1nnc(-c2c[nH]c3ccccc23)o1)C1CCS(=O)(=O)C1` (stereo not given) it was -1.73%; in that of `CCOCCCNC(=O)c1cn(CC(C)C)c(=O)c2c1c1ccccc1n2C`, -4%.

Regarding `COc1cccc(/C=C/c2ccc3ccccc3n2)c1OC(C)=O`, the inhibition is 42.7% (active). As to `CC(C)CCN(C(=O)c1csnn1)C(C(=O)NC1CCCC1)c1ccccc1` (stereo not given), the inhibition is -3.8%. For the molecule `COc1ccc(C(=O)Nc2ccccc2C(=O)N/N=C/c2ccc(O)c(OC)c2)cc1`, the inhibition is -21.6%. For the molecule `Cc1cccc(NC(=O)CSc2nc3[nH]ncc3c(=O)[nH]2)c1`, the inhibition was -11.6%. Turning to `CCOc1cccc(C(=O)Nc2cnn(Cc3ccccc3)c2)c1`, the inhibition was 17.4%. For `COc1cc(/C=C2/C(=O)ON=C2C)ccc1OCc1ccccc1F`, the inhibition was 145% (active). In the case of `COc1ccc(C)cc1N(CC(=O)N1CCCC1)S(=O)(=O)c1ccccc1`, the inhibition was 8.24%. As to `CCOc1ccc2c(c1)C(c1ccc(C)cc1)=NNC(c1ccc(C)cc1)=N2`, the inhibition is 85.1% (active). Under `Cc1ccc(NC(=O)c2oc3ccccc3c2C)c([N+](=O)[O-])c1` stands 46.2% (active); under `COC(=O)c1ccc(S(=O)(=O)N2CCc3ccccc3C2)cc1`, -1.69%. As for `Cc1cc(=O)[nH]c(SCc2cccc(F)c2)n1`, the inhibition was -4.74%. Consider `O=C(Nc1ccncc1)c1cc2ccccc2o1`, for which the inhibition was 57.4% (active). For the molecule `C/C(CC(=O)Nc1ccc(Cl)cc1)=N\NC(=O)C(=O)NCCO`, the inhibition is 12%.

With `Cc1ccc(N2CCN(/N=C/c3cccs3)CC2)cc1`, the inhibition is 13.1%.

Regarding `COc1ccc(NC(=O)c2cccc3c2C(=O)N(CC2CCCO2)C3)cc1OC` (stereo not given), the inhibition was 3.68%. As for `CCc1ccc(N2CC(C(=O)N3CCCCCC3)CC2=O)cc1` (stereo not given), the inhibition is 16%.

For the molecule `COCC(C)NC(=O)c1ccc(Cl)c(Cl)c1` (stereo not given), the inhibition is -2.73%.

As to `NC1=NN(c2cccc(C(=O)O)c2)C(=O)C1`, the inhibition was 143% (active). In the case of `c1ccc(-c2cc(-c3ccccc3)[nH]n2)cc1` it was 129% (active); in that of `CC(C)CCn1c(=O)c2c(nc3n2CCCN3Cc2ccccc2)n(C)c1=O`, -11.9%. With `CCC(=O)Oc1cccc(C(=O)Nc2ccc(-c3nnc(-c4ccco4)o3)cc2)c1`, the inhibition was 90.4% (active). With `O=C1CCC([N+](=O)[O-])C(c2ccccc2Br)N1` (stereo not given), the inhibition was 4.29%.

Regarding `c1ccc(-c2cn3c(n2)CCc2ccc4cccnc4c2-3)cc1`, the inhibition is -6.84%.

`O=C(Nc1ccc(Cl)cc1)Nc1nnc(/C=C/c2ccccc2)s1`: the inhibition is -5.24%. `COc1cc2c(cc1OC)/C(=C/C(=O)c1ccc(NC(C)=O)cc1)NCC2`: the inhibition is -6.51%. In the case of `COC(=O)c1cccc(N(C(=O)CNC(=O)c2cccs2)C(C(=O)NCC2CCCO2)c2ccc(OC)c(OC)c2)c1` (stereo not given), the inhibition was 22.3%. For `Cc1cc(C)cc(N(CC(=O)N2CC=C(c3ccccc3)CC2)S(=O)(=O)c2c(C)noc2C)c1`, the inhibition is -8.45%.

For `NNC(=O)CNC(c1ccccc1)c1cc(Cl)ccc1NC(=O)c1ccccc1` (stereo not given), the inhibition is -4.52%. In the case of `O=C(c1cc(-c2ccccc2O)on1)N1CCCC1` it was 111% (active). Regarding `CCn1nccc1C(=O)Nc1ccc(S(=O)(=O)NC23CC4CC(CC(C4)C2)C3)cc1`, the inhibition was -9.86%. As for `COc1ccc(C(=O)C2CCCN(S(=O)(=O)c3cccc(C)c3)C2)c(C)c1` (stereo not given), the inhibition is -2.5%. Take `O=S(=O)(c1cccc(S(=O)(=O)N2CCC(n3nnc4ccccc43)CC2)c1)N1CCCCC1`: the inhibition was -25.2%. Under `Cc1ccccc1CSc1nnc(-c2ccccc2)c(=O)[nH]1` stands -6.33%; under `O=C(N/N=C\c1cc(Br)c(Br)o1)C1COc2ccccc2O1` (stereo not given), 10.7%.

On to `COc1ccc(Cc2n[nH]c(=S)n2NC(=O)Nc2ccc(C)cc2)cc1`, for which the inhibition is 63.4% (active). Take `O=C(COC(=O)CNC(=O)c1ccco1)Nc1ccc(F)cc1`: the inhibition is -5.84%. Under `O=C(/C=C/c1cccs1)c1cc(Cl)ccc1OC(=O)N1CCOCC1` stands 18.1%; under `O=C(NNC(=O)C(O)c1ccccc1)NC1CCCCC1` (stereo not given), -13.5%. Under `O=C(COc1ccc(Cl)cc1)NCCSc1ccccc1` stands -8.84%; under `Cc1c(NC(=O)c2cc(-c3ccc(Br)cc3)on2)c(=O)n(-c2ccccc2)n1C`, 20%; under `COC(=O)[C@@H](NC(=O)Nc1cc(Cl)ccc1C)C(C)C`, 8.66%.

For the molecule `Cc1ccc(OCC(=O)Nc2ccc(S(=O)(=O)Nc3ccccn3)cc2)cc1`, the inhibition is 2.76%. As to `O=C(COc1cccc(Cl)c1)NCc1ccccc1`, the inhibition is 15%.

As to `CCc1ccc(NC(=O)C(=O)N/N=C(\C)CC(=O)NCCOC)cc1`, the inhibition was 63.4% (active).

As to `O=C(Nc1cccc(F)c1)c1coc(=O)c(Br)c1`, the inhibition was -10.4%. In the case of `COc1ccc(OC)c(/C(C)=N\NC(=O)c2cc3cc(Cl)ccc3n2C)c1`, the inhibition is -10.1%. In the case of `Cc1ccc(C(C)C)c(OCCSc2nc3ccccc3n2CC(=O)O)c1` it was -6.58%; in that of `O=C(O)c1cc(S(=O)(=O)N(Cc2ccccc2)c2cccc(C(F)(F)F)c2)ccc1Cl`, -2.31%; in that of `S=C(NNC(=S)NC1CC2C=CC1C2)NC1CC2C=CC1C2` (stereo not given), 18.6%. Under `CN(C)c1nc(-c2cccnc2)nc(-c2ccc(Cl)cc2)c1C#N` stands -6.6%. On to `CCc1ccc(-c2cc(C)no2)cc1S(=O)(=O)NCCc1ccc(S(N)(=O)=O)cc1`, for which the inhibition was -11%. Take `Cc1nc2ccccc2c(=O)n1NC(=O)c1ccc(Cl)c([N+](=O)[O-])c1`: the inhibition was -9.41%.

As for `O=C(N/C(=C\c1ccc(O)cc1)C(=O)N1CCCCC1)c1ccccc1`, the inhibition was 11.3%.
